The list is not random: actives were taken first. Their share in the collection is about 8%.
TSHR antagonist: antagonists of human thyroid stimulating hormone receptor | hit rate 0.2% among 330,000 | TSHR-expressing cells, TSH-stimulated cAMP HTRF, 2 h; stronger effect = lower value | P16473 | activity change, negative = inhibition, % at 11.5 µM;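 active means activity change below a set negative limit, meaning inhibition stronger than a set level, cut at about -70% in these data; inconclusive means activity change between two set negative limits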
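Freshly harvested TSHR cells receive pin-tooled compound, then EC80 TSH at 4nM final. After 2 hours at 37 deg C, antibody in lysis buffer and cAMP-d2 are added; 30 minutes at ambient temperature precede the HTRF read.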
ELG1 repair inh: inhibitors of ELG1-dependent DNA repair in HEK293T cells. HEK293T ELG1-luciferase reporter, luminescence, 16 h; DNA damage induced by 5-fluorouridine. Potency, µM (highest dose often 46.1 µM), without a hit: top-dose activity change, negative = inhibition, most hits filed as inhibitors. hit rate 2.3% among 330,000; further: potency means the concentration at half of the fitted maximal effect; nearly all actives have a fitted effect of over 55% in size
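Overnight (16 hr) co-exposure of 2,000 cells/well to 5-fluorouridine and compound at 37 °C preceded detection. Luciferase was quantified via ONE-Glo luminescence; loss of signal denotes inhibition.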
RORg inh: ROR gamma (mouse) transcription inhibition. P51450. Drosophila S2 Gal4-RORgamma UAS-luciferase reporter, 20 h. Potency, µM (doses to about 53.6 µM), for the others: at the highest dose activity change, negative = inhibition, most hits filed as inhibitors. hit rate 5.4% among 310,000. AID 2551; further: potency means the concentration at half of the fitted maximal effect; nearly all actives have a fitted effect of over 60% in size
Target sequence (P51450 whole entry, looked up, the tested form may be a part): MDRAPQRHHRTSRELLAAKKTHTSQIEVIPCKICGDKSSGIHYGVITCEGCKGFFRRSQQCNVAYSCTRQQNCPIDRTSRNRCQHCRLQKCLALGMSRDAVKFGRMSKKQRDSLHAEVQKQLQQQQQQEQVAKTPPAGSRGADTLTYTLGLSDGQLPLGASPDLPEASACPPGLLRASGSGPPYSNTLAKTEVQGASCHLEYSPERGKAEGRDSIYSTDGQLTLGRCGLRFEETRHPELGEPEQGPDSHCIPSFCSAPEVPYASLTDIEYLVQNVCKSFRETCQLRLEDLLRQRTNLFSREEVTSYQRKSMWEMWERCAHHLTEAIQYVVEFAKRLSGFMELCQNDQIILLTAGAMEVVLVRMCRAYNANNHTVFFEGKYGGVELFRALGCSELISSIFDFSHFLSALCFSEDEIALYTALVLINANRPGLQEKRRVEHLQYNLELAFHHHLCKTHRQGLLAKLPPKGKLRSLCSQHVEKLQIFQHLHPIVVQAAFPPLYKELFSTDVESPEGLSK
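Schneider cells (Drosophila), stable Gal4 DBD–ROR gamma + UAS-luc; 1 hr cmpd preincubation; Cu2+ induction 700 uM final; 20 hr ambient; luminescence.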
Coupling enz: inhibits coupling enzyme system, counter-screen for aldolase hits | coupling enzyme system counterscreen, AmpLite Red fluorescence | activity change, negative = inhibition, % at 58.2 µM, hits read low | hit rate 0.67% among 290,000 | AID 2472; in the data active means activity change below about -30%
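Counterscreen lacking aldolase: glyceraldehyde-3-phosphate coupling-enzyme reagent preincubated 10 min at RT with compound (at 57.5 uM final), then substrate/coupling system with AmpLite Red added; fluorescence read at 525/598 nm after 20 min RT.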
Gal4-VP16 FLuc: inhibits Gal4-VP16 luciferase reporter, ROR gamma counter-screen | Drosophila S2 Gal4-VP16 UAS-luciferase, luminescence, 20 h | hit rate 3.5% among 310,000 | AID 2546 | Potency, µM (top dose mostly 53.6 µM), for the others: at the highest dose activity, negative = inhibition, usual class: inhibitors;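 further: Gal4-VP16 expression switched on by copper sulfate through the metallothionein promoter; potency means the concentration at half of the fitted maximal effect; nearly all actives have a fitted effect of over 50% in size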
An asterisk follows results filed as active; ? = inconclusive; / = not tested or not shown; [ ] = another dose, or the depositor's remark. Unless noted, the call rests on the fitted dose curve; in most records, active means well fitted curve in the direction sought with a large enough effect; inconclusive means small, poorly fitted or top-dose-only effect, or another doubt; inactive means no such curve, though single readings can be large; an effect the other way counts as inactive or inconclusive. On the % scale 0 is the no-effect control and ±100 the full control effect.

SMILES	TSHR antagonist	ELG1 repair inh	RORg inh	Coupling enz	Gal4-VP16 FLuc
CN(C)C(=O)CCCc1nc(-c2ccc(Cl)cc2)no1	-9	?	-5%	1	0%
NC(=O)C1CCN(C2=C(Cl)C(=O)c3ccccc3C2=O)CC1	44	?	-23%	-51*	0%
O=C(Nc1ccccc1)c1ccc(CN2CCc3ccccc3C2)cc1	-41	?	37%	0	20%
CCN1C(=O)[C@H]2[C@H]3[C@H](O)[C@H](O)C/C(=N/NC(=O)OCc4ccc(OC)cc4)[C@@H]3CC[C@@H]2C1=O	/	/	-21%[10 µM]	2	3%[10 µM]
N#CCSc1ccccc1NC(=O)COC(=O)CCNC(=O)c1ccc([N+](=O)[O-])cc1	6	8%	/	/	/
Cc1ccc(-c2ocnc2C(=O)Nc2ccccc2NC(=O)c2ccccn2)cc1	0	-19%	1.6µM*	1	11µM*
COc1ccc(CN2CCN(C(=O)CN3C(=O)C4C5C=CC(C5)C4C3=O)CC2)c(OC)c1OC (stereo unspecified)	0	?	-28%	0	6.3µM*
COc1cc(-c2cc(C(=O)NCCc3ccc(S(N)(=O)=O)cc3)c3ccccc3n2)cc(OC)c1OC	-8	4.1µM*	-4%	-3	-4%
C=CCNC(=S)N(C1CCCCC1)C1CCCCC1	-2	2%	10µM*	1	2%
O=C(/C=C/c1ccc(F)cc1)NC(=S)Nc1ccccc1	-4	7%	7.9µM*	-3	10µM*
Cc1nc(N2CCOCC2)c2nc(-c3ccccc3)n(CC3CCN(C)CC3)c2n1	/	/	-7%	3	-12%
Nc1[nH]c(N=NC(=O)c2ccc(Cl)cc2)c2ccccc12	13	?	5.6µM*	1	?
O=c1cc(-c2ccc(OCc3ccccc3)cc2)oc2cc(OCc3ccccc3)cc(OCc3ccccc3)c12	1	9%	/	/	/
C=CC1=C(C)C2=Cc3c(C=C)c(C)c4[n]3[Sn+2][n]3c(c(C)c(CCC(=O)O)c3=CC3=NC(=C4)C(C)=C3CCC(=O)O)=CC1=N2	/	/	-15%	-18	-12%
O=C(NC(=S)Nc1cccc(Cl)c1N1CCCCC1)c1ccco1	0	?	4µM*	1	7.1µM*
CN(CCc1ccccn1)C(=O)Nc1ccc(Cl)cc1	/	/	8%	2	22%
C=CCn1c(-c2cccn(Cc3cccc(Cl)c3)c2=O)n[nH]c1=S	-6	2%	13µM*	2	?
Cc1ccc2cc(CN(Cc3ccco3)C(=S)NCC3CCCO3)c(=O)[nH]c2c1 (stereo unspecified)	-3	21µM*	27%	-7	-11%
O=C1COc2ccc(S(=O)(=O)CCC(=O)N3CCN(c4ccccc4)CC3)cc2N1	10	7%	-2%	2	0%
CN(C)c1ccc(C(=S)N2CCN(c3ccc([N+](=O)[O-])cc3)CC2)cc1	-22	-16%	6%	-30*	9%
COc1cc2[nH]c(C(=O)Nc3ccc(F)cc3)cc2c(OC)c1OC	-78*	?	?	-3	3%
Brc1ccc(/C=N/Nc2ccccc2)cc1	7	?	25%	-1	3%
CC(=O)c1ccc2cccc3c2c1N=CN3C	20	-15%	-30%	-43*	-1%
COc1ccc(C)cc1S(=O)(=O)NCCC1=CCCCC1	-3	?	-11%	0	11µM*
COc1cc(CCCN2CCNC[C@H]2Cc2cccc3ccccc23)cc(OC)c1OC	-1	?	/	/	/
SMILES	TSHR antagonist	ELG1 repair inh	RORg inh	Coupling enz	Gal4-VP16 FLuc
CN(CC(=O)Nc1ccc(N2CCOCC2)cc1)C(=O)c1cn(-c2ccccc2)nc1-c1ccccc1	14	?	/	/	/
Cc1cc(NC(=O)c2ccc(C)s2)n(-c2nc3ccccc3[nH]2)n1	-15	?	5%	3	-9%
O=c1c2ccccc2nc(N/N=C/c2c(O)ccc3ccccc23)n1O	-16	?	0.89µM*	-22	13µM*
O=C(CNc1ccc2ccccc2c1)NNC1=NCCC1	5	12%	2.8µM*	-9	4µM*
Cc1ccccc1C(=O)Nc1ccc(N2CCN(C(=O)c3ccco3)CC2)cc1	-11	-19%	40%	1	-9%
COC(=O)c1[nH]c2ccccc2c1NC(=O)c1ccccc1[N+](=O)[O-]	-2	3%	18%	0	-6%
COc1ccc(-c2ccc(SCC(=O)N3c4ccccc4CC3C)nn2)cc1OC (stereo unspecified)	-4	16µM*	?	-2	-5%
Cc1ccc(/C=N/NC(=O)c2nnn(-c3nonc3N)c2C)o1	-4	15%	3%	/	-4%
COc1ccc(NC(=S)NC2CC3CCC2C3)c(OC)c1 (stereo unspecified)	-4	9%	5µM*	-1	11µM*
COc1cc2sc(-c3ccc(S(C)(=O)=O)cc3)c(-c3ccc4c(c3)OCO4)c2cc1OC	50	?	/	/	/
CC(=O)NNc1nc(-c2ccccc2)cs1	-5	-6%	2%	0	-6%[10 µM]
CCOC(=O)C(C)C(C)=O (stereo unspecified)	-15	12%	-4%	/	-2%
CCC(=O)NCCCC[C@H](NC(=O)OCc1ccccc1)C(=O)Nc1ccc2c(C)cc(=O)oc2c1	/	/	-13%	-2	13%
OCCOCCOc1cccc2[nH]ccc12	-9	12%	-12%	-1	-3%
O=C(NCc1ccc(Cl)s1)C1CCC(=O)N(CCc2ccccn2)C1 (stereo unspecified)	7	1%	3%	3	3%
NC(=S)N=Nc1c(O)[nH]c2ccccc12	-1	-9%	20µM*	1	-3%
CCOC(=O)c1c(C)[nH]c(C(=O)OC)c1CCC(=O)OC	13	3%	15%	-1	-1%
CCCn1c(C(CO)Nc2nc(-c3cccc(Br)c3)cs2)nc2ccccc21 (stereo unspecified)	-2	11%	13µM*	-1	?
CN(C)CC(CCC(CN(C)C)C(=O)c1ccccc1)C(=O)c1ccccc1 (stereo unspecified)	-21	?	7.1µM*	-1	10µM*
COc1c(O)c(O)cc2c1oc1c3ccccc3oc(=O)c21	/	/	?	-14	?

High-throughput results: PubChem BioAssay, National Center for Advancing Translational Sciences (NCATS)
